# Results from PubChem BioAssay AID1259311 (ICCB-Longwood Screening Facility, Harvard Medical School, 2017).
# Where “and” joins values, the source holds several entries; their conditions need not be identical. Equal values may be shown once. Among all 330,000 compounds or so, about 1,100 (0.33%) were called active. What follows is part of a selection rich in actives, with near analogues and random picks from the rest. Values without a mark were called inactive. Rule as the data show it: active = inhibition above about 85%; inactive = the rest.
# Assay: growth inhibition of S. aureus RN4220, primary screen, OD600 (AID 1259311);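 also: plate controls were untreated cells for no effect and reference antibiotic for full effect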
# Conditions: OD600, 16 h, hits give high values
row,SMILES,inhibition
1,Cc1cc(NC(=O)COc2ccc([N+](=O)[O-])cc2)no1,-0.977%
2,CCC1=C2CCC3C(=O)N(CC)C(=O)C3C2[C@@]2(Cc3ccccc3)C(=NCCOC)OC(=O)N2C1=O (stereo partly drawn),4.23%
3,O=C(NN=Cc1ccc(F)cc1)c1ccc(F)cc1,4.01%
4,CCCCCCCCn1c2c(c(=N)c3c1CCC3)CCCC2,100% (active)
5,COc1ccc(C(=O)/C=C/c2cccnc2)c(OC)c1,2.36%
6,O=C(NC1CC1)C1=CC(C2CC2)CC(OCCCCO)O1 (stereo not drawn),6.8% and 1.82%
7,N#CC(=NNc1cc(Cl)cc(Cl)c1)c1nnc2n1CCCCC2,0.845%
8,Clc1ccc(NN=Cc2cccs2)nn1,4.84%
9,O=C(Cc1ncc(C(F)(F)F)cc1Cl)Nc1cccc(Br)c1,-2.16%
10,COc1ccc(-c2csc3ncnc(N4CCN(S(=O)(=O)c5ccccc5C#N)CC4)c23)cc1,96.6% (active)
11,COc1ccc(CN(Cc2ccc(OC)cc2)C(=O)c2cccs2)cc1,6.45%
12,Cc1ccc(O)c(C(=O)C=Cc2ccc3c(c2)OCCO3)c1,-1.13%
13,CC(NC(=O)c1nc[nH]c1C(=O)N(C)Cc1ccccc1)C(=O)OC(C)(C)C (stereo not drawn),2.94%
14,O=C(NN=Cc1cc([N+](=O)[O-])ccc1O)C12CC3CC(CC(C3)C1)C2,63.4%
15,CON=Cc1ccc(Sc2ccc(C)cc2)c([N+](=O)[O-])c1,-19%
16,CCc1ccc(C=NNc2nn[nH]n2)cc1,0.812%
17,CC(=O)NN=C(C)CC(=O)Nc1ccc2c(c1)OCCO2,1.21%
18,Cc1c(O)ccc(C(Cc2ccc3ccccc3n2)=NN)c1O,4.37%
19,COc1ccc(C(CCN(Cc2ccc(OC)c(OC)c2)C(=O)CCl)c2ccccc2)cc1 (stereo not drawn),85.5% (active)
20,COc1ccc(C2CC(=O)C=C(c3ccc(C)cc3)C2)cc1 (stereo not drawn),5.1%

row,SMILES,inhibition
1,C#CCOCCOCCOCCNc1nc(N2CCN(C(=O)C(Cc3cc4ccccc4[nH]3)n3cc(C(N)CC(C)C)nn3)CC2)nc(N2CCN(C(=O)C(Cc3ccc(O)cc3)n3cc(C(N)C(C)CC)nn3)CC2)n1 (stereo not drawn),-1.75%
2,O=C(COC(=O)c1ccc(F)cc1)NCC1COc2ccccc2O1 (stereo not drawn),-4.66%
3,CC(C)CC(NC(=O)c1[nH]cnc1C(=O)NC(C)C(=O)OC(C)(C)C)C(=O)OC(C)(C)C (stereo not drawn),4.67%
4,O=C(Nc1ncc([N+](=O)[O-])s1)C1COc2ccccc2O1 (stereo not drawn),92.1% (active)
5,CC(C)(C)NC(=O)C=NO,6.33%
6,CCCCNC(=O)CC1S/C(=N/N=Cc2ccc(OC)cc2)NC1=O (stereo not drawn),10.5%
7,COc1ccc(CNC(=O)CCN2C(=O)c3ccccc3C2=O)cc1,0.137%
8,O=C(Nc1ccc2ccccc2c1)Nc1ccc2snnc2c1,106% (active)
9,CNC(=S)NN=C(C)c1ccc(C(C)(C)C)cc1,0.974%
10,Cc1cc(=O)n2[nH]c(-c3cccc(Cl)c3)cc2n1,0.714%
11,N#CC1=C(SCc2ccc(C#N)cc2)N=C(N)C(c2nc(-c3ccccc3)cs2)C12CCCCC2 (stereo not drawn),98.3% (active)
12,Cn1ccc(=Nc2ccc(NC(=O)c3ccc(N=c4ccn(C)c5ccc([N+](=O)[O-])cc45)cc3)cc2)cc1,95.4% (active)
13,CC(CC(=O)Nc1ccc([N+](=O)[O-])cc1)=NNC(=O)C1CC12CCC2 (stereo not drawn),3.47%
14,CC(C)c1ccc2c(c1)c(SC(C)(C)C)c(CC(C)(C)C(=O)O)n2Cc1ccc(Cl)cc1,100% (active)
15,CC1(C)CC(N2CCN(C(c3ccccc3)c3ccccc3)CC2)=CC(=[N+]2CCCCC2)C1,100% (active)
16,Cc1nc2cc(NC(=O)Nc3cccc(F)c3)ccc2n1C,2.6%
17,COc1c(N2CCN(C(=S)Nc3ccccc3F)C(C)C2)c(F)cc2c(=O)c(C(=O)O)cn(C3CC3)c12 (stereo not drawn),99.8% (active)
18,COc1ccc(S(=O)(=O)N2CCN(c3ncnc4c(-c5ccccc5)nsc34)CC2)cc1,4.04%
19,COC(=O)C1(C)NC(c2ccc(C)cc2)C2C(=O)N(c3ccc(F)cc3)C(=O)C21 (stereo not drawn),-0.392%
20,Cc1cccc(NC(=S)NN=C(c2ccccc2)C(C)C)c1,-4.52%

row,SMILES,inhibition
1,CCOc1cc(C=NO)ccc1OCc1ccccc1F,7.66%
2,COc1ccc(S(=O)(=O)Nc2ccc3c(c2)C(=O)N(C(C)CO)CC(C)C(CN(C)CC2CC2)O3)cc1 (stereo not drawn),1.05%
3,CCN(CC)c1ccc(C(=O)c2cnc(N=CN(C)C)s2)cc1,8.12%
4,CC(NC(=O)c1nc[nH]c1C(=O)NC(C)c1ccccc1)C(=O)OCc1ccccc1 (stereo not drawn),6.68%
5,O=C(NCc1ccccc1)C1=CC(c2ccc(C(F)(F)F)cc2)CC(OCc2ccc(CO)cc2)O1 (stereo not drawn),5.86%
6,C/[N+]([O-])=C\c1ccc([N+](=O)[O-])o1,97.6% (active)
7,S=c1[nH]nc(COc2ccccc2)n1N=C/C=C/c1ccccc1,7.1%
8,O=C1C=C(c2ccc3ncccc3c2)CC(c2ccc(F)cc2)C1 (stereo not drawn),-2.12%
9,C=CCn1c(CNc2ccccc2)nnc1SCC(=O)NN=Cc1ccccc1O,1.54%
10,NC(=O)C1CCN(C(=O)COc2cccc3cccnc23)CC1,-6.77%
11,O=C1C2N=NN(CC(=O)N3N=C(c4cccc5ccccc45)CC3c3ccccc3)C2C(=O)N1c1ccccc1 (stereo not drawn),7.1%
12,COc1ccc(C(C)=NNC(=O)CSc2nnc(C)s2)cc1,6.45%
13,COc1ccc2c(c1)SC(C)CC2=O (stereo not drawn),-12.2%
14,CC(=NNC(=O)CNc1ccccc1)c1ccccc1,0.316%
15,O=C(NC(C(=O)NN=Cc1ccccn1)c1n[nH]c(=O)c2ccccc12)c1ccccc1 (stereo not drawn),0.248%
16,CCCOc1ccc(C=NNC(=O)CSCc2ccc([N+](=O)[O-])cc2)cc1OCC,3.47%
17,O=C(NN=Cc1ccc(OC(F)F)cc1OC(F)F)c1ccc(Br)cc1,3.44%
18,COc1ccccc1C=NNC(=O)CO,5.18%
